IL2 activator: IL-2 activation; AID 652025; activation, % (series mostly up to about 46 µM); IL-2 activation reporter assay, cell-based qHTS; stimulated with anti-CD3/CD4/CD28 beads; in transgenic mouse T cells; 360,000 tested, 0.065% active; in the data active means activation above about 50%; inconclusive means mostly about 30% to 49%; further: 0% is about no effect
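Unstimulated transgenic mouse T cells preincubated 60 min with compound, then stimulated with anti-CD3/anti-CD4-coated beads plus anti-CD28 for 18 h at 37 degrees C. IL-2 response read as EGFP and DsRed fluorescence by plate cytometry.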
TCR activator: T cell receptor activation; 330,000 tested, under 10 active; Potency, µM (top dose mostly 9.22 µM), for the others: at the top dose activation of IL-2 secretion, most hits filed as activators; AID 504894; primary human leukocytes, anti-CD3, IL-2 HTRF, 48 h; further: % of control where 0% means no effect
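IL-2 produced over 48 hr by a-CD3 bead-stimulated primary human leukocytes exposed to compounds was detected with a homogeneous time-resolved FRET immunoassay, 665nm acceptor signal after 320nm excitation.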
Mito fusion yeast: mitochondrial division inhibition or fusion activation. 320,000 tested, 0.23% active. Potency, µM (series often up to 46.1 µM), inactives show at the top dose growth rescue (activation), usual class: activators. AID 485298. S. cerevisiae fusion-defective mutant growth rescue, CellTiterGlo 48 h; further: potency means the concentration at half of the fitted maximal effect; % of control where 0% means no effect; nearly all actives have a fitted effect of over 45% in size
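Yeast fusion mutant, YPEG (non-fermentable carbon), compound, 48 h at 37C non-permissive; CellTiterGlo added, 10 min RT, luminescence read. Rescued growth = division inhibition.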
PTHR1 agonist: activates the human parathyroid hormone receptor PTHR1 | AID 743266 | Potency, µM (doses to about 115 µM), for the others: at the top dose activation, most hits filed as activators | HEK293 GP2 PTHR1 cells, GloSensor cAMP luminescence, 1 h | Q03431 | 410,000 tested, 0.075% active; further: potency means the concentration at half of the fitted maximal effect; nearly all actives have a fitted effect of over 55% in size
Target sequence (Q03431 whole entry, looked up): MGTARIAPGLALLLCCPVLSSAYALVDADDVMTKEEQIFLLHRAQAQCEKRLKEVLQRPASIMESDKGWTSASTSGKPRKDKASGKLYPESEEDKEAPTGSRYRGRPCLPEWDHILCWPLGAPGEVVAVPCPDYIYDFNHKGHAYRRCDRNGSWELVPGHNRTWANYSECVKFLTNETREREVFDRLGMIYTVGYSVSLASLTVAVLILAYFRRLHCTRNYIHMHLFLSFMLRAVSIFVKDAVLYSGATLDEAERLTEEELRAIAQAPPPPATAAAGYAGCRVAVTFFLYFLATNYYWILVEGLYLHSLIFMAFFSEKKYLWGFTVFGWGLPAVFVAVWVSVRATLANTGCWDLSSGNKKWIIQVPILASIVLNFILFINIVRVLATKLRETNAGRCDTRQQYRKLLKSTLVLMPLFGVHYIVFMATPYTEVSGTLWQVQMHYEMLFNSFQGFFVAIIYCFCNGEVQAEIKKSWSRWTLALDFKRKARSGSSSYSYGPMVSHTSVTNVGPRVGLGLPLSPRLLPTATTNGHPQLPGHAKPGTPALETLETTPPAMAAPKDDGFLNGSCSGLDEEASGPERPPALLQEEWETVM
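HEK-293-derived GP2 cells expressing PTHR1 and a GloSensor cAMP reporter, 3,000/well, plated overnight, given luciferin plus IBMX (each 0.5 mM as added) for 1 h at 37 °C, then compound for 1 h at 37 °C. Luminescence was read after 15 min at room temperature.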
Chronic BCR inh: blocks chronic active B-cell receptor signaling; AID 493014; Potency, µM (titrated, usually from 46.1 µM), for inactives: at the top dose activity change, negative = inhibition, actives largely listed as inhibitors; ABC-DLBCL IkBa-CBG/CBR reporter, luminescence ratio, 4 h; 340,000 tested, 0.05% active; active means well fitted inhibition curve with a large enough effect in the signal ratio, with a control signal flat, not every such curve was filed as active; inconclusive means small, poorly fitted or top-dose-only effect, or effect the other way, or a change in a side signal; the % refers to the signal ratio;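 further: potency means the concentration at half of the fitted maximal effect; plate controls were basal doxycycline-induced cells for no effect and cells given 10 µM MG132 for full effect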
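Concentration-response series (up to 46 uM) were applied to TMD8 dual-reporter cells for 4 h at 37C with doxycycline. Green/red ratio, after filter-overlap correction, defined %Activity; red signal alone was normalised to basal cells and zero luminescence.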
BRCA1 expr up: activators of BRCA1 expression; MCF7-BRCA1-FFLuc reporter, luminescence, 48 h; response scale: scaled: vehicle 0%, 10 µM genistein 100%; Potency, µM (highest dose often 46.1 µM), without a hit: at the highest dose activation, actives largely listed as activators; 380,000 tested, 1.1% active; AID 624202; further: potency means the concentration at half of the fitted maximal effect; nearly all actives have a fitted effect of over 80% in size
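Compounds are tested at multiple concentrations on MCF7 BRCA1-luciferase reporter cells seeded at 2000 per well; after 48 h, a single luminescence end-point is taken and curves fitted to the normalized data.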
An asterisk follows results filed as active; i = inactive; ? = inconclusive; · = no result shown; [ ] = dose if it differs, or a comment. Sampled rows, rich in hits. Any-hit rate of the full collection: about 1.3%. Unless noted, the call rests on the fitted dose curve; in most records, active means well fitted curve in the direction sought with a large enough effect; inconclusive means small, poorly fitted or top-dose-only effect, or another doubt; inactive means no such curve, though single readings can be large; an effect the other way counts as inactive or inconclusive.

SMILES | IL2 activator | TCR activator | Mito fusion yeast | PTHR1 agonist | Chronic BCR inh | BRCA1 expr up
Cc1cc(OCc2nc(-c3cccs3)no2)cc(C)c1Cl | -1 | 7% | 7% | -40% | ? | 33%
Cc1ccc(-c2nnc3n2N=C(c2ccccc2)CS3)cc1 | -1 | -6%[46.1 µM] | 7% | -17% | ? | 8%
O=C(CNCc1ccc(Cl)cc1)Nc1ccc2c(c1)OCCO2 | 2 | -2% | -1% | -1% | -5% | 55%
CC(C)(C)[C@@H]1COC(=O)[C@H](Cc2ccc(F)cc2)CC/C=C\C[C@@H](CC(=O)NCCO)C(=O)N1 | -1 | -2% | · | i | -3% | -8%
O=C1c2ccccc2S(=O)(=O)N1CC1CC(c2ccccc2)=NO1 (stereo not drawn) | -1 | 8% | 11% | i | 1% | 11µM*
CCN(c1ccccc1)S(=O)(=O)c1cc(Br)cc2c1N(C(=O)C1CC1)CC2 | · | · | · | -11% | · | 16%
COc1n[nH]c(C(=O)Nc2cc(Cl)ccc2Cl)c1[N+](=O)[O-] | -1 | 2% | 21% | -37% | ? | -66%
COC(=O)C[C@H](NC(=O)Cn1cnc(C(=O)Nc2ccc(C)c(C)c2)n1)C(=O)OC | 1 | 0%[46.1 µM] | · | -30% | -2% | 22%
O=C(/C=C/c1ccccc1Cl)NCc1cccs1 | -1 | 3% | ? | -3% | 11% | 4µM*
O=C(COC(=O)C1(c2ccccc2F)CCCC1)NCc1ccc2c(c1)OCO2 | 65* | -1%[46.1 µM] | ? | -11% | ? | -40%
CC(=O)Nc1cccc(NC(=O)c2cc3ccccc3o2)c1 | -2 | 2% | -2% | -2% | ? | 8.9µM*
Cc1ccc(-c2nnc3ccc(SCC(=O)c4ccccc4)nn23)cc1 | · | · | · | · | · | -7%
CCOC(=O)[C@H]1[C@H]2COc3ccc(OC)cc3[C@@H]2N2C(=O)c3cc(F)c(F)cc3NC(=O)[C@@]12C | -2 | -8% | 5% | i | -2% | -18%
COc1cccc(/C=N/NC(=O)c2[nH]nc3c2CCc2ccccc2-3)c1 | -2 | 4% | -11% | -32% | 18µM* | -56%
CC(C)CCn1c(NCCc2ccccc2)nc2c1c(=O)n(C)c(=O)n2C | -4 | 2% | 18µM* | -44% | ? | -25%
C=C(NNC(C)=O)c1ccc(O)cc1 | · | · | · | · | · | 12%
CCOc1ccc(CCNC(=O)c2cccc3c2C(=O)N(CCOC)C3)cc1OCC | 55* | 2% | 0% | i | 0% | -8%
COc1ccc2cc(C3=CC(=O)CC(C)(C)C3=O)ccc2c1 | -2 | · | · | -39% | · | 13µM*
C/C(=N\Nc1ncnc2sc(C)c(C)c12)c1ccccn1 | 122* | -4% | -17% | -16% | ? | -24%
Cc1ccccc1CCN(C(=O)Cn1nnc2ccccc21)C(C(=O)NCC1CCCO1)c1nc2ccccc2n1C (stereo not drawn) | 0 | -8%[46.1 µM] | -2% | i | -2% | -16%
Cc1csc(SCC(=O)Nc2nc3ccccc3s2)n1 | 0 | -7% | -3% | -17%[57.5 µM] | ? | 2.8µM*
Cc1ccc(O)c(CNc2ccccn2)c1 | -2 | -3% | 2% | i | ? | 16µM*
Cc1cn(CCC(=O)Nc2ccc(N3CCOCC3)cc2)c2ccccc12 | 3 | 6% | -4% | -36% | ? | 10µM*
CCCN1C(=O)c2ccccc2NC1c1ccc(OC)c(COc2ccc([N+](=O)[O-])c(C)c2)c1 (stereo not drawn) | · | · | · | · | · | 0%
CCOC(=O)N/N=C/c1ccc(Oc2ccccc2)cc1 | 1 | -1% | -3% | -44% | ? | ?
SMILES | IL2 activator | TCR activator | Mito fusion yeast | PTHR1 agonist | Chronic BCR inh | BRCA1 expr up
COC(=O)Cn1c(SCc2ccccc2)nc2ccccc21 | 1 | -3% | 2% | -11% | 2% | 7.9µM*
O=C(Cc1cccs1)Nc1ccc(F)c(F)c1 | 0 | · | 1% | -20% | 2% | 31%
N#C/C(=N\Nc1ccc([N+](=O)[O-])cc1)C(=N)N1CCOCC1 | 0 | 5% | -1% | i | ? | ?
Fc1ccc2nc(N3CCCC3)sc2c1 | 2 | 4% | -8% | -31% | ? | ?
CCCn1cnc2c(SCc3ccccc3F)nc(N)nc21 | 0 | 1% | · | -3% | · | 10µM*
COc1cc(Cl)ccc1OCc1cc(C(=O)N(C)CCc2cnn(C)c2)no1 | -2 | 3% | 1% | -25% | 10% | 7.1µM*
